Measurements: PubChem BioAssay (NCATS)
Calls of active or inactive are those of the source. The call rests on the fitted dose curve; in most records, active means well fitted inhibition curve with a large enough effect; inconclusive means small, poorly fitted or top-dose-only effect; inactive means flat fitted curve, though single readings scatter.

Each compound was assayed on Nanoluciferase (engineered Oplophorus gracilirostris luciferase) (assay: Primary Nanoluciferase (NLuc) qHTS assay for identification of artifact compounds. (AID 1845222)). Conditions: NLuc-conditioned medium, Nano-Glo luminescence, 5 min; series mostly up to 54.1 µM; activity, negative = inhibition: at the top concentration.
Description: PI: Alexander Tropsha Ph.D.
UNC Eshelman School of Pharmacy
University of North Carolina, Chapel Hill, North Carolina
Hits from high-throughput screening (HTS) of chemical libraries are often false positives due to their interference with the assay detection technology. In response to this problem, we generated the largest publicly available library of chemical liabilities and developed a free webtool to predict HTS artifacts, both of which are described herein. More specifically, we generated, curated, and integrated HTS datasets for thiol reactivity, redox activity, and luciferase (firefly and nano) activity. Using these curated datasets, we developed and validated several Quantitative Structure-Interference Relationship (QSIR) models to predict nuisance behavior. […] These models were employed for virtual profiling of the National Center for Advancing Translational Science's (NCATS) in-house library, and 256 compounds for each assay were selected for the experimental validation of nuisance behavior. The BA for these external predictions ranged from 58 to 78% for compounds within the applicability domains of the models. […] The models developed in this study, along with aggregation models previously developed by our group (SCAM Detective) were implemented in "Liability Predictor," an online tool which may be used as part of chemical library design or for triaging HTS hits. Both the models and the curated datasets are publicly available at https://liability.mml.unc.edu/.
SEQUENCE No. (e.g., 1, 2, 3, etc.); […] (e.g., Cells, Incubation, Reagent, etc.); VALUE; DESCRIPTION.
1; Reagent; 2 uL; Nanoluciferase media.
2; Compounds and control; 16 nL; Kalypsis pin tool (Wako USA) equipped with a 1536-well pin head.
4; Reagent; 2 uL; Luciferase enzyme.
6; Detection; Luminescence, ViewLux microplate reader.
NOTES (numbers refer to Sequence numbers above)
1. Medium was collected from the culture flasks of NLuc-expressing S16 cells (80% confluent) prior to cell plating, filtered through a 0.22um filter, and frozen at -20C prior to use. Media was diluted (1:55) and 2 uL was dispensed into all wells of a 1536-well assay plate (solid-bottom white plate; Greiner Bio One, Monroe, NC).
2. A Wako Pin-tool (Wako Automation, Richmond, VA) was used to transfer 16 nL of compounds (consisting of 7-plates in qHTS format, final concentration range 18.3 nM to 114 uM) or control Cilnidipine (final concentration range 623 nM to 80 uM).
3. 15 min. incubation at room temperature protected from light.
4. 2 uL of NLuc substrate (1:100 in Nano-Glo luciferase buffer; Nano-Glo luminescence assay, Promega, Madison, WI) was dispensed for a final assay volume of 4 uL.
5. Plates were centrifuged (121xg, 15 seconds) and incubated for 5 minutes.
6. Samples were read for luminescence on a ViewLux CCD imager (PerkinElmer). Data were normalized to no-enzyme (0% activity) and no-inhibitor (DMSO; 100%) controls and the resulting percent inhibition data were fitted to a 4-parameter Hill equation using NCATS in-house software.

Row | Structure (SMILES) | activity, negative = inhibition
1 | CO[C@@H](C)Cn1c(=O)n(C)c2cnc3ccc(-c4cncc(C(C)(C)O)c4)cc3c21 | -10.7% (inactive)
2 | C=C(C(=O)O)C1CCC2(C)CCC(O)C(C)(O)C2C1 (stereo not given) | -0.47% (inactive)
3 | C=C(C)C1CCC(C)C12CC(O)C1(C)OC1C2OC(=O)C(N)CCC(=O)O (stereo not given) | 1.99% (inactive)
4 | Cc1cccc(Oc2cnc(=O)[nH]c2)c1 | 1.82% (inactive)
5 | CC(C)(C#N)c1ccc(N2C(=O)OCc3cnc4ccc(-c5cnc6ccccc6c5)cc4c32)cc1 | 0% (inactive)
6 | C=CC(=O)Nc1cccc(Nc2nc(Nc3ccc(N4CCN(C(C)=O)CC4)cc3OC)ncc2C(F)(F)F)c1 | -4.51% (inactive)
7 | Cc1cccc(C)c1OCc1cc(C(=O)N2CCC(c3ccncc3)CC2)no1 | -10.8% (inactive)
8 | CN1c2ccccc2C(=O)N2CCC3c4ccccc4NC3C21 (stereo not given) | -4.32% (inactive)
9 | COc1ccc([C@H]2CNC(=O)C2)cc1OC1CCCC1 | -5.71% (inactive)
10 | O=C(Nc1c(-c2cccs2)nc2ccccn12)c1ccc(Cl)cc1 | 3.33% (inactive)
11 | CCOCCn1nc(CC)c2nc(N3CCC(C(=O)O)CC3)nc(Nc3cc(C)ccn3)c21 | -21.2% (inactive)
12 | Cc1[nH]nc(C(F)(F)F)c1Cc1sc2c(c1C(=O)N1C[C@](C)(O)CO1)c(=O)n(C)c(=O)n2C(C)C | -2.69% (inactive)
13 | C[C@@]1(O)[C@H](O)[C@@H](CO)O[C@H]1n1ccc(N)nc1=O | -0.0818% (inactive)
14 | [N-]=[N+]=N[C@]1(CO)O[C@@H](n2ccc(=O)[nH]c2=O)[C@@H](O)[C@@H]1O | 2.23% (inactive)
15 | NC(=O)Nc1cc(-c2cccc(F)c2)sc1C(=O)NC1CCCNC1 (stereo not given) | -13.2% (inactive)
16 | CC1(C)CC(=O)C2=C(C1)NC(=S)NC2c1cccc(O)c1 (stereo not given) | -2.44% (inactive)
17 | CC(=O)CCC1=C(C)C(O[C@@H]2O[C@H](CO)[C@@H](O)[C@H](O)[C@H]2O)C(O)CC1(C)C (stereo not given in full) | 2.11% (inactive)
18 | N#CC(c1ccnc(OCc2ccc(CN3CCOCC3)cc2)n1)c1nc2ccccc2s1 (stereo not given) | -11.1% (inactive)
19 | COc1cccc(-c2cc(NCc3ccc4c(c3)OCO4)nc(N)n2)c1 | -0.695% (inactive)
20 | Cn1nnc(-c2ccc(-c3ccc(N4C[C@H](COP(=O)(O)O)OC4=O)cc3F)cn2)n1 | -18.4% (inactive)

Row | Structure (SMILES) | activity, negative = inhibition
21 | CC(C)[N+]1(C)C2CCC1CC(OC(=O)C(CO)c1ccccc1)C2 (stereo not given) | -14.3% (inactive)
22 | CC1(C)CC[C@]2(C(=O)O[C@@H]3O[C@H](CO)[C@@H](O)[C@H](O)[C@H]3O)CC[C@]3(C)C(=CCC4[C@@]5(C)C[C@@H](O)[C@H](O)[C@@](C)(CO)C5CC[C@]43C)C2[C@@H]1O (stereo not given in full) | -14.2% [at 25.7 µM] (inactive)
23 | C=C(CO[C@@H]1O[C@H](CO[C@@H]2OC[C@](O)(CO)[C@H]2O)[C@@H](O)[C@H](O)[C@H]1O)C1Cc2cc(C(C)=O)ccc2O1 (stereo not given in full) | -3.93% [at 25.7 µM] (inactive)
24 | CCc1c(C)nc2c(-c3cnn(-c4cc(CO)ccn4)c3)c[nH]n2c1=O | -0.0181% (inactive)
25 | NC(=O)c1cccc2cn(-c3ccc(C4CCCNC4)cc3)nc12 (stereo not given) | -9.58% (inactive)
26 | C/C=C/C=C/C=C/C(=O)OC1C=C(C=O)C(O)(C(=O)O)C2(C)CCCC(C)(C)C12 (stereo not given) | -1.87% [at 25.7 µM] (inactive)
27 | COc1ccc2nc(S(=O)(=O)Cc3ncc(C)c(OC)c3C)[nH]c2c1 | -6.34% (inactive)
28 | C=C1CC23CC1CCC2C12OC(=O)C(C)(CCC1O)C2C3C(=O)O (stereo not given) | -1.6% (inactive)
29 | C[C@H](NC(c1cccc(C[P+](=O)O)c1)[C@H](C)O)c1ccc(Cl)c(Cl)c1 (stereo not given in full) | 0% (inactive)
30 | CCc1cccc(CC)c1NC(=O)c1nn(C)c2c1CCc1cnc(Nc3ccc(C(=O)NC4CCN(C)CC4)cc3OC(F)(F)F)nc1-2 | 0.436% [at 25.7 µM] (inactive)
31 | OC[C@H]1O[C@@H](OCCc2ccccc2)[C@H](O[C@@H]2OC[C@](O)(CO)[C@H]2O)[C@@H](O)[C@@H]1O | -1.53% [at 25.7 µM] (inactive)
32 | O=C(O[C@H]1[C@@H]2C=CO[C@@H](O[C@@H]3O[C@H](CO)[C@@H](O)[C@H](O)[C@H]3O)[C@@H]2[C@@]2(CO)O[C@@H]12)c1ccccc1 | -0.123% [at 25.7 µM] (inactive)
33 | CC(Cc1cc2c(c(C(N)=O)c1)N(CCCO)CC2)NCCOc1ccccc1OCC(F)(F)F (stereo not given) | -0.287% (inactive)
34 | O=C(NOCC(O)CO)c1ccc(F)c(F)c1Nc1ccc(I)cc1F (stereo not given) | 0% (inactive)
35 | O=C(O[C@H]1[C@@H]2C[C@@H]3OC[C@](O)([C@@H]1Cl)[C@H]2C(O[C@@H]1O[C@H](CO)[C@@H](O)[C@H](O)[C@H]1O)O3)c1ccc(O)c(O)c1 (stereo not given in full) | 2.35% [at 25.7 µM] (inactive)
36 | Cc1c(C(=O)Nc2ccc(N3CC(C)OC(C)C3)nc2)cccc1-c1ccc(OC(F)(F)F)cc1 (stereo not given) | 3.89% (inactive)
37 | COC(=O)C12C(=O)C(C)=C(O)C1(C)C(C)=CC1C3(CO)CCC(O)C(C)(C)C3CCC12C (stereo not given) | -4.67% [at 25.7 µM] (inactive)
38 | O=C(O)c1cn(C2CC2)c2cc(N3C[C@@H]4C[C@H]3CN4)c(F)cc2c1=O | 2.47% (inactive)
39 | Cc1ccc(S(=O)(=O)Cc2nc(-c3ccc(C(=O)NCc4cccnc4)cc3)oc2C)cc1 | -9.91% (inactive)
40 | Cc1c(NC(=O)c2cc(C(N)=O)nc3cc(F)ccc23)c(C(F)(F)F)nn1Cc1ccc(C#N)cc1 | 2% [at 25.7 µM] (inactive)
